The values that follow come from PubChem BioAssay (NCATS).

One experiment concerns W2. The experiment in a line: qHTS profiling for inhibitors of Plasmodium falciparum proliferation (AID 504749). Also: potency is read from the fitted curve at half-maximal effect. The note with it: P. falciparum in erythrocytes, SYBR Green DNA, 72 h; series mostly up to 28.7 µM. Summed up:
(§1)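 Readout was DNA-dye fluorescence from lysed cultures, ex 485/em 535 nm. Parasitized red cells had grown 72 h with compound; data scaled between 0.29 uM artemisinin and DMSO wells and corrected using vehicle-only plates.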

The subject of the next experiment is CRL-7250. As to the kind of experiment: Cytotoxic Profiling of Annotated Libraries Using Quantitative High-Throughput Screening (AID 1296008). Also: potency is read from the fitted curve at half-maximal effect. As to max response: % is scaled to controls: 0 for no effect and ±100 for the full control effect. The note with it: Five cell lines viability, CellTiter-Glo ATP luminescence, 48-72 h; max response: stronger effect = lower value. The method in brief:
(§2)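 Cells exposed to compounds for 48 or 72 hr at 37 degrees Celsius. Viability read as ATP-coupled luminescence with CellTiter-Glo after 10 min at room temperature.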
A general note: Cellular ATP, detected with luciferase, serves as a proxy for viable cell number.

The test system of a further experiment is HEK293. The description is as above. The note with it: Five cell lines viability, CellTiter-Glo ATP luminescence, 48-72 h; max response: stronger effect = lower value. The method in brief:
as §2

Experiment [1] has as its system HaCat. The description is as above. The note with it: Five cell lines viability, CellTiter-Glo ATP luminescence, 48-72 h; max response: stronger effect = lower value. Summed up: as §2
Another experiment deals with KB-3-1. The experiment is described as above. The note with it: Five cell lines viability, CellTiter-Glo ATP luminescence, 48-72 h; max response: stronger effect = lower value. Summed up: as §2
Another experiment deals with NIH3T3. The description is as above. The note with it: Five cell lines viability, CellTiter-Glo ATP luminescence, 48-72 h; max response: stronger effect = lower value. The method in brief: as §2
The next experiment deals with TAB113. As to the kind of experiment: qHTS profiling for inhibitors of Plasmodium falciparum proliferation (AID 504749). Also: potency is read from the fitted curve at half-maximal effect. The note with it: P. falciparum in erythrocytes, SYBR Green DNA, 72 h; series mostly up to 28.7 µM. The method in brief: as §1
On the technique in general: In qHTS, concentration-response curves come from the screen itself.

In a further experiment the test system is TAB165. The description is as above. The note with it: P. falciparum in erythrocytes, SYBR Green DNA, 72 h; series mostly up to 28.7 µM. Summed up: as §1
Experiment [2] concerns HACAT. The experiment in a line: qHTS assay to identify novel small-molecules to repurpose for Merkel cell carcinoma treatment (AID 1296009). The note with it: MCC and control cell lines, CellTiter-Glo viability, 72 h; at 44.8 µM (top of the series) unless noted. Summed up:
(§3)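 Cells were incubated with compound for 72 hr at 37 degree celsius before CellTiter-Glo addition. Luminescence was normalized with no-cell wells as full cytotoxicity and DMSO as baseline.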

A further experiment has as its system HEK293T. Described as above. The note with it: MCC and control cell lines, CellTiter-Glo viability, 72 h; at 44.8 µM (top of the series) unless noted. Summed up:
as §3

Each structure is given as a SMILES string. Values joined by “and” are separate entries in the source; they are usually repeats but may differ in a detail not shown here. Equal values may be shown once. Records with an inconclusive call do not appear. Some compounds were tested as several samples or in several runs, with calls that do not always agree. A number with no mark means an inactive call. Active and inactive are the calls of the source. Calls follow the shape of the dose curve; as a rule, active = well fitted inhibition curve with a large enough effect; inconclusive = small, poorly fitted or top-dose-only effect; inactive = flat fitted curve, though single readings scatter.
Also: nearly all actives have a fitted effect of over 60% in size.

With `NC(N)=N/N=C/c1c(Cl)cccc1Cl`, the Potency in the experiment on W2 is 12 µM (active); in the experiment on HEK293 it was 18.8 µM (active). For the same compound, the max response in the experiment with CRL-7250 is 3.75%; in the experiment on HaCat [1], -6.3%; with KB-3-1, 0.665%; in the experiment with NIH3T3, 3.93%.

As to `CCCCCN(CCCCC)C(=O)C(CCC(=O)O)NC(=O)c1ccc(Cl)c(Cl)c1` (stereo not given), the Potency entry with TAB113, in the experiment on TAB165 and in the experiment on W2 was “inactive” each time. Moreover, the max response in the experiment on CRL-7250 was -3.52%; with HEK293 it was -9.3%; in the experiment on NIH3T3 it was -0.48%. In addition, the result in the experiment on HaCat [1] and with HACAT [2] was inactive.

With `CC(C)(Oc1ccc(CCNC(=O)c2ccc(Cl)cc2)cc1)C(=O)O`, the Potency entry with TAB113, with TAB165 and with W2 was “inactive” throughout. For the same compound, the results for the max response in the experiment on CRL-7250 and with HEK293 were -10.1% and -102%, respectively. For the same compound, the compound was called inactive in the experiment with HaCat [1], in the experiment with NIH3T3 and in the experiment with HACAT [2].

Consider `CCCN(CCC)CCc1cccc2c1CC(=O)N2`, for which the Potency result in the experiment on TAB113, in the experiment with TAB165 and in the experiment on W2 was “inactive” in each case. The max response with CRL-7250 is 1.13%; in the experiment on HaCat [1], -2.54%; in the experiment with NIH3T3 it was -15.5%. Besides, the call in the experiment with HEK293 and in the experiment on HEK293T was inactive.

As for `CN=C(NC#N)NCCSCc1nc[nH]c1C`, the Potency entry in the experiment on TAB113, in the experiment with TAB165 and with W2 was “inactive” each time. Moreover, the compound was called inactive with CRL-7250, with HEK293, in the experiment on HaCat [1], with HACAT [2] and with HEK293T. Besides, in the experiment on NIH3T3, the max response is -0.832%.

As for `Cc1ccc(/C(=C\CN2CCCC2)c2ccccn2)cc1`, the max response is 0.263% in the experiment with CRL-7250, -16.2% with HEK293, -3.07% in the experiment with HaCat [1] and 1.95% in the experiment with NIH3T3.

With `COC(=O)C1=C(C)NC(C)=C(C(=O)OCCN(C)Cc2ccccc2)C1c1cccc([N+](=O)[O-])c1` (stereo not given), the figures for the Potency with CRL-7250, with HEK293 and in the experiment with NIH3T3 were 21.1 µM (active), 11.9 µM (active) and 26.6 µM (active), respectively. The max response in the experiment with KB-3-1 was -10.4%.

For `O=C1CC2(CCCC2)CC(=O)N1CCCCN1CCN(c2ncccn2)CC1`, the Potency result in the experiment with TAB113 and with TAB165 was “inactive” throughout. Further, the compound was called inactive in the experiment with CRL-7250, with HaCat [1] and in the experiment on HACAT [2]. Moreover, the max response in the experiment on HEK293 is -2.12%; in the experiment on NIH3T3, -6.17%.

Turning to `NC(=O)c1cn(Cc2c(F)cccc2F)nn1`, the Potency result in the experiment with TAB113, in the experiment on TAB165 and in the experiment on W2 was “inactive” in each case. Moreover, in the experiment with CRL-7250, the result was inactive. Also, the results for the max response in the experiment on HEK293, in the experiment with HaCat [1] and with NIH3T3 were 4.15%, 0.796% and -0.364%, respectively.

Regarding `N[C@@H](COP(=O)(O)O)C(=O)O`, the outcome in the experiment on CRL-7250 was inactive. The max response is -2.26% in the experiment on HEK293, -0.563% in the experiment with KB-3-1 and -2.11% in the experiment on NIH3T3.

`COc1ccc(CCN(C)CCCC(C#N)(c2cc(OC)c(OC)c(OC)c2)C(C)C)cc1OC` (stereo not given): in the experiment with W2, the Potency was 2.39 µM (active). Further, the max response is -12.1% in the experiment with CRL-7250, -0.362% in the experiment on KB-3-1 and 0.424% with NIH3T3. In addition, the compound was classed as inactive in the experiment with HaCat [1] and in the experiment with HACAT [2].

With `C=CCc1ccccc1OCC(O)CNC(C)C` (stereo not given), the Potency in the experiment with TAB165 was 10 µM (active); in the experiment with W2, 2.39 µM (active). For the same compound, the max response is -1.4% in the experiment with CRL-7250, 4.41% with HaCat [1], 2.54% in the experiment on KB-3-1 and -0.59% in the experiment with NIH3T3.

As for `CCCN1C[C@H](CSC)C[C@@H]2c3cccc4[nH]cc(c34)C[C@H]21`, the Potency was 14.1 µM (active) in the experiment with TAB165, 5.36 µM (active) in the experiment with W2 and 21.1 µM (active) in the experiment on NIH3T3. Besides, the max response in the experiment on CRL-7250 is -3.21% and -8.84%; in the experiment with HaCat [1] it was 4.81% and -5.73%; in the experiment on NIH3T3 it was -7.31%.

For `CC(=O)[C@@]1(O)CC[C@H]2[C@@H]3CCC4=CC(=O)CC[C@]4(C)[C@H]3CC[C@@]21C`, the Potency entry with TAB113, in the experiment on TAB165 and in the experiment on W2 was “inactive” each time. Besides, in the experiment with CRL-7250, the compound was called inactive. Moreover, the results for the max response in the experiment on HaCat [1], in the experiment on KB-3-1 and in the experiment on NIH3T3 were 1.18%, -5.68% and 2.18%, respectively.

As for `COC(=O)[C@H]1[C@H]2C[C@@H]3c4[nH]c5cc(OC)ccc5c4CCN3C[C@H]2C[C@@H](OC(=O)c2cc(OC)c(OC)c(OC)c2)[C@@H]1OC`, the results for the Potency in the experiment on TAB113, in the experiment on TAB165 and in the experiment on W2 were 5.62 µM (active), 3.98 µM (active) and 3.79 µM (active), respectively. Further, the max response with CRL-7250 is 0.615% and 0.375%; with HaCat [1], -6.17% and -7.84%; in the experiment with NIH3T3, -3.91% and -6.42%.

Take `c1cnc(N2CCN(Cc3ccc4c(c3)OCO4)CC2)nc1`: the Potency result in the experiment with TAB113, in the experiment on TAB165 and in the experiment on W2 was “inactive” in each case. Further, the results for the max response in the experiment on CRL-7250 and in the experiment with NIH3T3 were -1.35% and -2.83%, respectively. Besides, the compound was called inactive with HaCat [1] and in the experiment on HACAT [2].

In the case of `Cc1nnc(SCC2=C(C(=O)O)N3C(=O)[C@@H](NC(=O)Cn4cnnn4)[C@H]3SC2)s1`, the Potency entry in the experiment with TAB113, in the experiment with TAB165 and in the experiment with W2 was “inactive” throughout. Moreover, the outcome with HEK293, in the experiment with HaCat [1], in the experiment with HACAT [2] and with HEK293T was inactive. Further, the results for the max response with KB-3-1 and with NIH3T3 were 4.46% and -2.45%, respectively.

Take `CN(C)[C@@H]1C(=O)C(C(N)=O)=C(O)[C@@]2(O)C(=O)C3=C(O)c4c(O)ccc(Cl)c4[C@@H](O)[C@H]3C[C@@H]12`: the call in the experiment with CRL-7250, with HaCat [1], in the experiment on NIH3T3 and in the experiment with HACAT [2] was inactive.

As for `C[C@]12CCC(=O)C=C1CC[C@@H]1[C@@H]2CC[C@@]2(C)[C@H]1CC[C@]2(O)C(=O)CO`, the Potency result with TAB113, with TAB165 and with W2 was “inactive” throughout. Further, the max response in the experiment on CRL-7250 is -9.98%; with HaCat [1], -3.7%; with NIH3T3, -17.4%.

As to `CCN(CC)CCCN(c1ccccc1)C1Cc2ccccc2C1`, the Potency was 3.98 µM (active) in the experiment with TAB113, 3.98 µM (active) with TAB165 and 0.601 µM (active) with W2. For the same compound, the figures for the max response in the experiment on CRL-7250 and in the experiment with NIH3T3 were 2.42% and -8.45%, respectively. Also, the call with HaCat [1] and in the experiment with HACAT [2] was inactive.

For the compound `CCO/C([O-])=N/c1c[n+](N2CCOCC2)no1`, the Potency entry in the experiment with TAB113, in the experiment with TAB165 and in the experiment with W2 was “inactive” each time. In the experiment on CRL-7250, the call was inactive. In addition, the max response with HEK293 was -1.87%; with NIH3T3 it was -0.944%.

For `COc1ccc2c(c1OC)C(=O)O[C@@H]2[C@H]1c2c(cc3c(c2OC)OCO3)CCN1C`, the max response in the experiment with CRL-7250 was 4.94%; in the experiment with KB-3-1, -12.5%; with NIH3T3, -0.798%.

Regarding `C[C@]12CC[C@@H]3c4ccc(O)cc4C[C@@H](CCCCCCCCCS(=O)CCCC(F)(F)C(F)(F)F)[C@H]3[C@@H]1CC[C@@H]2O` (stereo not given in full), the max response in the experiment with CRL-7250 is -49.4%; in the experiment on HaCat [1] it was -6.63%; in the experiment with KB-3-1 it was 3.54%; in the experiment on NIH3T3, -7.29%.

For the compound `COc1ccc(CN(CCN(C)C)c2ccccn2)cc1`, the Potency entry in the experiment on TAB113 and in the experiment on TAB165 was “inactive” throughout. For the same compound, in the experiment with W2, the Potency was 7.57 µM (active). Further, the max response is 1.58% with CRL-7250, -13% in the experiment with KB-3-1 and 2.14% in the experiment on NIH3T3. In addition, the compound was called inactive with HaCat [1] and in the experiment with HACAT [2].
